# In the library only some 7.3% were active in any assay of this set; here they are far more common.
# Rab9 prom act = activators of Rab9 promoter | Huh7 Rab9 promoter-luciferase reporter, luminescence, 24 h | Potency, µM (top dose mostly 9.22 µM), hits mostly activators | 320,000 compounds, 2.8% hits | AID 485297; note: nearly all actives have a fitted effect of over 60% in size
#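 Huh7 reporter line, Rab9 promoter upstream of luciferase. Compound exposure 24 h at 37 °C in reduced-serum medium with 10% FBS. Read-out: luminescence.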
# uPA generation = blocks generation of uPA at the cell surface. cell surface uPA generation assay, qHTS. 330,000 compounds, 0.31% hits. Potency, µM (titrated, usually from 38.3 µM), most hits filed as inhibitors; active = well fitted inhibition curve with a large enough effect; inconclusive = small, poorly fitted or top-dose-only effect; inactive = no such curve, though single readings can be large or run the other way; tested in mouse RAW 264.7 cells; note: nearly all actives have a fitted effect of over 55% in size
# ELG1 genotox = induces genotoxicity in HEK293T cells with luciferase-tagged ELG1; HEK293T ELG1-luciferase reporter, luminescence, 16 h; Potency, µM (series often up to 46 µM), usual class: activators; 330,000 compounds, 1.3% hits; AID 504466; note: nearly all actives have a fitted effect of over 60% in size
#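 After overnight (16 hr) compound treatment at 37 °C, ELG1-luciferase HEK293T cells were lysed with ONE-Glo; luminescence quantified 30 min later at room temperature.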
# NPC1 promoter act = activates the NPC1 promoter; Huh7 NPC1 promoter luciferase reporter, 24 h; Potency, µM (doses to about 9.22 µM), usual class: activators; 320,000 compounds, 2.4% hits; note: nearly all actives have a fitted effect of over 60% in size
#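 Stably transfected Huh7 (NPC1 promoter→luciferase), 1500 cells/well in Opti-MEM + 10% FBS, 2 h settle, then compound 24 h at 37 °C. Luminescence after 10 min with Amplite reagent.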
# SMN2 splice up = SMN2 splice variant enhancement; HEK293 SMN2-luciferase splicing reporter, luminescence, 30-36 h; Potency, µM (highest dose often 46.1 µM), usual class: activators; 210,000 compounds, 2.8% hits; AID 1458; note: nearly all actives have a fitted effect of over 55% in size
#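 HEK293 cells carry an SMN2 minigene-luciferase reporter in which exon 7 inclusion puts luciferase in frame. Cells were seeded at 2000 cells/well, attached for 10-12 hours, then exposed to compounds for 30-36 hours at 37C before ONE-Glo luminescence.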
# FLuc modulator = inhibits or activates purified firefly luciferase, miR-21 counter-screen; purified FLuc, Km substrates, luminescence inhibition; Potency, µM (highest dose often 57.5 µM), hits mostly inhibitors; 360,000 compounds, 6.9% hits; note: nearly all actives have a fitted effect of over 55% in size
# Target sequence (P08659 whole entry, looked up): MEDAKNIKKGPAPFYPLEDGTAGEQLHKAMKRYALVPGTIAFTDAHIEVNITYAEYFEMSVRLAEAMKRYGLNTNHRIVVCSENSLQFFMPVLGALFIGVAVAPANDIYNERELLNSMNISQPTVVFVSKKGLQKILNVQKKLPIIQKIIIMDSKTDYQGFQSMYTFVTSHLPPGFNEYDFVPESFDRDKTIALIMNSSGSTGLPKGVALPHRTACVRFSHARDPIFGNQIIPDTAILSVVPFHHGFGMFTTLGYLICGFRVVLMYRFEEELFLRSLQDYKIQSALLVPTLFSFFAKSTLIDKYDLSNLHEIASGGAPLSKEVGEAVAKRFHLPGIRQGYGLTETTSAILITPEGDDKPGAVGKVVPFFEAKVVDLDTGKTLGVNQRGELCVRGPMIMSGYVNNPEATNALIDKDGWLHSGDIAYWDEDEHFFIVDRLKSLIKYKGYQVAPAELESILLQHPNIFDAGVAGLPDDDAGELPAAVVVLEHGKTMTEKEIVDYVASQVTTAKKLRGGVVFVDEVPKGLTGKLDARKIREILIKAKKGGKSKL
#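 Biochemical qHTS of compounds, final roughly 60 µM downward over six points, against 10 nM purified firefly luciferase using Km concentrations of substrates (10 uM D-luciferin, 10 uM ATP) in Tris acetate pH 7.5 buffer; luminescence output.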
# Numbers stand for hits; 0 = inactive; ? = inconclusive; - = no result given. Unless noted, calls come from the whole dose curve; as a rule, active = well fitted curve in the direction sought with a large enough effect; inconclusive = small, poorly fitted or top-dose-only effect, or another doubt; inactive = no such curve, though single readings can be large; an effect the other way counts as inactive or inconclusive.
SMILES,Rab9 prom act,uPA generation,ELG1 genotox,NPC1 promoter act,SMN2 splice up,FLuc modulator
O=C(Nc1ccc(NC(=O)c2ccc(Cl)cc2Cl)cc1)c1ccc2c(c1)OCO2,0,0,0,0,-,0
COc1cc2nc(Nc3ccc(F)cc3)nc(N)c2cc1OC,0,0,0,0,0,?
CCN(CC)c1ccc(C(=O)Nc2cccc(F)c2)cc1,1.1µM,0,?,0.79µM,8.9µM,?
CN(C)c1ccc(/C=C2\CCC/C(=C\c3ccccc3)C2=O)cc1,0,?,?,0,0,12µM
Brc1ccc(-c2ccc(C3Nc4cccc5cccc(c45)N3)o2)cc1,0,-,0,0,-,0
CC(=O)c1cccc(OC(=O)Oc2cccc(C(C)=O)c2)c1,-,0,-,-,-,-
c1ccc(Cn2c(SCc3nc4ccccc4s3)nnc2-c2ccco2)cc1,0,0,0,0,0,0
Cc1ccc(Nc2nc3ccccc3o2)cc1F,1.6µM,0,5.8µM,?,?,6µM
O=C(Nc1ccccc1F)c1ccc(O)c2ncccc12,0,-,-,0,-,0
N#Cc1c(N2C(=O)Nc3ccccc3N2O)sc2c1CCCC2,0,0,0,0,0,13µM
FC(F)(F)c1cc(Cl)c2nc(-c3ccccc3)cn2c1,?,0,?,?,14.1µM,1.9µM
COc1cc(OC)c(C2CC(=O)N3CN(c4ccc(C)cc4)CSC3=C2C#N)cc1OC (centres undefined),0,0,0,?,0,15µM
COc1ccc(-n2nc([N+](=O)[O-])c(=NCc3cccnc3)n2O)cc1,2.8µM,?,?,3.5µM,0,?
COc1cccc(NC(=O)c2ccco2)c1,?,0,15µM,?,10µM,?
COc1ccc(-c2nc3sc(CCNC(=O)c4ccco4)c(C)n3n2)cc1,-,-,-,-,-,21.3µM
CCCCOc1ccc(CNC(=O)c2cnc3sc(N4CCC(C)CC4)nn3c2=O)cc1,-,-,-,-,-,0
CC1CCCCN1c1nc(-c2ccc(C(C)(C)C)cc2)nc2ccccc12 (centres undefined),-,-,-,-,0,3.38µM
C/C(CC(=O)Nc1cc(C)ccn1)=N\NC(=O)c1ccc(C(C)(C)C)cc1,0,0,0,0,-,11µM
Nc1[nH]n(-c2ccccc2)c(=O)c1N=Nc1ccc2ncsc2c1,0,0,0,0,-,19µM
CC(=O)NS(=O)(=O)c1ccc(NC(=O)c2oc3c(Cl)cccc3c2C)cc1,0,0,0,0,-,13.5µM
CCN(CC)c1ccc(NC(=O)COC(=O)c2ccc3ccccc3n2)cc1,0,0,0,0,0,24µM
CCOC(=O)c1ccccc1NC(=O)N(C(C)C)C1CCN(C(C)=O)CC1,-,-,-,-,-,0
Cc1cccc(N2CCN(c3ncnc4c3cnn4-c3ccc(Cl)cc3)CC2C)c1 (centres undefined),-,-,-,-,-,0
CCCNC(=O)c1cccc(COc2ccccc2OC)c1,3.5µM,0,?,1.4µM,14µM,5.4µM
CCN(CC)c1ccc(/C=C2\SC(=O)N(C(C)C)C2=O)o1,0,0,0,0,-,19µM
SMILES,Rab9 prom act,uPA generation,ELG1 genotox,NPC1 promoter act,SMN2 splice up,FLuc modulator
CCc1ccccc1NC(=O)Cc1ccc(-n2c(C)nc3cccnc32)cc1,-,-,-,-,-,0
CC(=O)NC(Cc1c[nH]c2ccccc12)C(=O)OCC(=O)Nc1ccc2c(c1)OCO2 (centres undefined),0,0,0,0,0,0
COc1ccc(-c2cc3nc4ccccc4n3c(N)c2C#N)cc1,2µM,0,0,1.8µM,-,?
Fc1cccc(Cl)c1CNc1ccc(N2CCCC2)cc1,0,0,0,0,0,9.5µM
CC(=O)Nc1ccc(OCc2cnc(Cl)s2)cc1,0,0,0,0,0,0
CCOC(=O)Cc1ccc(NC(=O)N2CCc3c(sc4c3CCCC4)C2c2ccc(F)cc2)cc1 (centres undefined),-,-,-,-,-,0
COCCCNC(=O)c1ccccc1Oc1ccccc1,0,0,0,0,0,0
CCOC(=O)C1CCCN(C(=O)c2nn(-c3ccc(C)cc3)c(=O)n(C)c2=O)C1 (centres undefined),-,-,-,-,-,0
O=C(O)C1CC(=O)N(c2ccc(OCc3ccccc3Cl)cc2)C1 (centres undefined),0,0,0,0,0,?
COc1ccc(-n2nc([N+](=O)[O-])c(=NCCC3=CCCCC3)n2O)cc1,3.5µM,0,?,?,?,?
Nc1c(-c2ccccc2)cnc2cc(-c3ccccc3)nn12,0.708µM,?,2.59µM,1.41µM,4.47µM,0.601µM
Cc1cc(NC(=O)c2cccc(Cl)c2)n[nH]1,2.51µM,0,?,2.82µM,-,19µM
CCCOC(=O)c1c(NC(=O)/C=C/c2cnn(C)c2C)sc(C(=O)OC)c1C,0,0,0,0,0,0
Cc1cc(Cl)ccc1OC(C)C(=O)Nc1ccc([N+](=O)[O-])cn1 (centres undefined),0,0,0,0,0,0

# High-throughput results deposited in PubChem BioAssay by National Center for Advancing Translational Sciences (NCATS).
